Molecules are shown by their SMILES. Screen size: about 360,000 compounds; about 7,300 (2%) were called active. No stated cut-off is given here; in the data, active means inhibition above about 50%; inactive means the rest. The entries come from a sample that favours actives as a whole.

This assay is described as follows: blockers of TWEAK-induced Fn14 reporter activity – luciferase reporter cells, uHTS, primary screen (AID 1159606). The settings on record: TWEAK-stimulated Fn14 reporter cells, luciferase luminescence, 8 h; at 10 µM; hits give high values. (In general: A reporter such as luciferase makes a cellular process visible.)
`N#CC1=C(N)Oc2c(c(=O)oc3ccccc23)C1c1ccccc1OC(=O)c1cccs1` (stereo not given): the inhibition (usually the drop in the measured response relative to a control, in per cent) was 51.3% (active). To `COc1ccc2c(c1)NP(=S)(c1ccccc1)N2` (stereo not given) belongs -0.5% (inactive). To `Cc1ccc(N(C)C(=O)Oc2cccc3ccc(C)nc23)cc1` belongs -2.35% (inactive). With `CCN(N=Nc1nonc1OC)c1nonc1OC` the figure was -11.1% (inactive); with `c1cc2c(cc1[C@H]1OC[C@H]3[C@@H]1CO[C@@H]3c1ccc3c(c1)OCO3)OCO2`, -20.1% (inactive). In the case of `C[C@H]1CN([C@@H](C)CO)C(=O)CCCn2nncc2CO[C@H]1CN(C)C(=O)Oc1cccc2ccccc12`, the inhibition is 9.18% (inactive).

`CC(=CCOc1ccc2ccc(=O)oc2c1)C1=CC(=O)C(C)(C)O1`: the inhibition was 70.4% (active).

With `COc1cccc(-c2nc3ccc(N4CCN(C)CC4)cc3[nH]2)c1`, the inhibition is -27.5% (inactive).

In the case of `CC[N+]1(C)CCCC(OC(=O)C(O)(c2ccccc2)c2ccccc2)C1` (stereo not given), the inhibition is -7.55% (inactive). To `COc1ccccc1OC(=O)c1ccc(C)c(S(=O)(=O)N2CCOCC2)c1` belongs 5.54% (inactive). To `CNC(=O)O/N=C(\N)Cc1csc2ccccc12` belongs 16.5% (inactive); to `COC(=O)C1=C(c2ccc(F)cc2F)C[C@@H]2CC[C@H]1N2C(=O)NC1CC1`, 10.7% (inactive).

As for `CCOC(=O)[C@]12Cc3ccccc3[C@H]1N(C1CCCCC1)C(=O)c1cc(OC)ccc12`, the inhibition is 42.5% (inactive).

As for `Cc1cc(N2C(=O)C3CCCN3C2c2ccc(Cl)c(Cl)c2)no1` (stereo not given), the inhibition was -3.31% (inactive).

`COc1ccc2[nH]c3c(c2c1)CCN[C@H]3C`: the inhibition is 75.7% (active).

Take `CCC(C)(O)C(=O)OC1C(=O)OC2CC3C(C)=CC(=O)C(O)C3(C)C3C4(O)OCC23C1C(C)C4O` (stereo not given): the inhibition is 99.5% (active). To `Cc1cccc(-n2c(C)nc3cc(C(=O)N4CCC5(CC4)OCCO5)ccc32)c1` belongs -8.93% (inactive); to `O=c1[nH]c2ccccc2n1C1CCN(C(c2ccnc3ccccc23)c2nnnn2Cc2ccccc2)CC1` (stereo not given), 27.5% (inactive). To `C/C(=N/O)c1ccc2ccc3ccccc3c2c1` belongs 2.22% (inactive). With `COC1C(O)C(C)OC(OC2CCC3(C=O)C(CCC4C3CCC3(C)C(C5=CC(=O)OC5)CCC43O)C2)C1O` (stereo not given) the figure was 80.6% (active).

For `Cc1ccc2c(c1)=C/C(=C\c1c(O)[nH]c(=O)[nH]c1=O)C(=O)N=2`, the inhibition was -3.63% (inactive). As for `CC12CCC(O)CC1CCC1C2CCC2(C)C(C(=O)CC(O)C(F)(F)F)CCC12` (stereo not given), the inhibition was -91.4% (inactive). To `CN1CCN(Cc2ccccc2C(F)(F)F)CC1` belongs 0.88% (inactive); to `O=C(NC1CCCCC1)N1Cc2cc(N3CCCCC3)ccc2-n2nncc2C1`, -46.7% (inactive); to `CCOC(=O)C1=C(C)OC(N)=C(C(=O)OC)C12C(=O)Nc1ccc(Br)cc12` (stereo not given), -9.87% (inactive). Take `COC1=CC=C2[C@H]3Cc4ccc(OC)c5c4[C@@]2(CCN3C)C1O5` (stereo not given in full): the inhibition was -16% (inactive).

With `CC(C)c1ccc(O)c(CN2CCN(c3ccccc3)CC2)c1`, the inhibition was 4.05% (inactive).

Regarding `Cc1cc2ccccn2c1C(C[N+](=O)[O-])c1c(F)cccc1Cl` (stereo not given), the inhibition was 102% (active).

`CC(=NCc1ccc2c(c1)OCO2)c1c(O)[nH]c(=O)[nH]c1=O`: the inhibition is -1.24% (inactive).

On to `CCOP(=O)(OCC)C(O)c1ccc(OC)cc1OC` (stereo not given), for which the inhibition was 3.38% (inactive). In the case of `CSc1nc2ccc(C)cc2c(=O)n1-c1cccnc1`, the inhibition is 0.75% (inactive). As to `Cc1cccc(-n2c(O)c(C=NC34CN5CN(CN(C5)C3)C4)c(=O)[nH]c2=O)c1`, the inhibition is -1.26% (inactive). With `O=C(NCC1=C(c2ccc3ccccc3c2)C[C@@H]2CC[C@H]1N2Cc1ccco1)c1cccs1` the figure was -11.2% (inactive); with `CC(=O)c1ccc(OC(NC(=O)Cc2ccccc2)C(Cl)(Cl)Cl)cc1` (stereo not given), -4.23% (inactive). With `C[C@]12CC[C@H](O)C[C@H]1CC[C@@H]1C2CC[C@]2(C)[C@@H](C3=CC(=O)OC3)[C@@H](O)C[C@]12O` (stereo not given in full) the figure was 56.4% (active). To `COCc1cc(OC(=O)N(C)C)nc(-c2ccc(C)c(Cl)c2)n1` belongs 6.49% (inactive).

Regarding `O=C1NC(=O)C(C/C=C/c2ccccc2)C(=O)N1`, the inhibition is 0.48% (inactive). With `CN1CCN(/N=C/c2c[nH]c3ccccc23)CC1` the figure was 4.46% (inactive); with `COc1ccc(C2C=C(C)Oc3c2c(=O)oc2ccccc32)cc1OC` (stereo not given), 1.69% (inactive); with `Fc1cccc(F)c1CN1CCN(Cc2c(F)cccc2F)CC1`, 92.7% (active). With `COC(=O)CN(CCCl)P1(=O)OCCCN1CCCl` (stereo not given) the figure was -6.99% (inactive); with `CN(C)c1ccc(/C=C2\CC3C4CC=C5CC(O)CCC5(C)C4CCC3(C)C2=O)cc1` (stereo not given), -57.2% (inactive); with `O=Cc1cn(Cc2ccc(F)cc2Cl)c2ccccc12`, 56.5% (active). To `Cc1ncoc1C(=O)NCC1=C(c2cccc3ccccc23)C[C@@H]2CC[C@H]1N2Cc1ccco1` belongs -0.7% (inactive); to `CCN1CC2C3CCC(C)(O3)C2C1` (stereo not given), 2.33% (inactive); to `CC1C(=O)OC2CCN3CC=C(COC(=O)C(C)(O)C1(C)O)C23` (stereo not given), -18.7% (inactive).

For `Cc1cccc(NC(=O)N2CC3CC(C2)c2cccc(=O)n2C3)c1` (stereo not given), the inhibition was 3.66% (inactive). To `CCC/C(=N\O)c1c[nH]c2ccccc12` belongs -11.5% (inactive); to `O=c1[nH]c(=O)n(-c2ccc(F)cc2)c(O)c1C=NCCN1CCCCC1`, 6.59% (inactive). To `CCCCCCCCCCCCn1ccc(=N)cc1` belongs 74% (active); to `CCNc1nc2[nH]c(=O)c3c(c2s1)OC(N)=C(C#N)C3c1cccs1` (stereo not given), 19.6% (inactive); to `CCN(CC)C(=O)Oc1ccc(NC(=O)N2CCOCC2)cc1`, 12.2% (inactive). To `OC1/C(=C/c2ccc(C(F)(F)F)cc2)N2CCC1CC2` (stereo not given) belongs -3% (inactive).

As for `Cc1cc(C(=O)OCC(=O)Nc2c(F)cccc2F)c(C)n1C1CC1`, the inhibition was 4.53% (inactive). With `CC(=O)OC1C2(CC3N4C(=O)C5(CO)SSC4(CC31O)C(=O)N5C)OC(C)C(C)(C)C2=O` (stereo not given), the inhibition is 107% (active). In the case of `Cc1ccc(P(=S)(c2ccc(C)o2)N2CCOCC2)o1`, the inhibition was 73.2% (active).

Take `COc1ccccc1N1CCN(C(CNC(=O)Oc2ccccc2)c2cccnc2)CC1` (stereo not given): the inhibition is 3.6% (inactive). With `O=C1NC(=O)N(CCc2ccc(F)cc2)C(=O)/C1=C/C=C/c1ccccc1` the figure was 79.4% (active); with `CN(C)C(=O)NC(O)C(Cl)(Cl)Cl` (stereo not given), 5.54% (inactive); with `CCOC(=O)[C@]12Cc3cc(OC)ccc3[C@H]1N(C(C)C)C(=O)c1ccccc12`, 25.1% (inactive).

On to `C[C@]12CCC3C(CC[C@H]4[C@H](O)[C@H](O)CC[C@]34C)C1CC[C@@H]2O` (stereo not given in full), for which the inhibition was -13.2% (inactive). With `CCC(=O)OC(Cc1ccccc1)(c1ccccc1)C(C)CN(C)C` (stereo not given) the figure was 3.52% (inactive). With `O=C1NC(=O)C(CCOc2ccccc2)(CCc2ccccc2)C(=O)N1` the figure was -21.8% (inactive). To `NC(=O)Nc1cccc(C(F)(F)F)c1` belongs -2.53% (inactive); to `CCCn1c(C(=O)c2ccccc2OC)nc2ccccc21`, -3.91% (inactive); to `CN(C)C(=O)Oc1cc(=O)n2c3c(cccc13)CCC2`, 30.3% (inactive).

As to `C[C@]12CC[C@H](O)CC1=C([N+](=O)[O-])CC1C2CC[C@@]2(C)C1CC[C@@H]2O` (stereo not given in full), the inhibition was 1.49% (inactive).

Take `CN(C)CC1Oc2ccccc2OC1(O)c1ccccc1` (stereo not given): the inhibition was 79.6% (active).

Turning to `COc1ccccc1C1=NCc2nnc(CSC)n2-c2ccc(Cl)cc21`, the inhibition is 12.6% (inactive). In the case of `CCOc1ccc(C2SCC(=O)Nc3c2c(C)nn3C2CCOC(C)(C)C2)cc1` (stereo not given), the inhibition is 7.72% (inactive). To `Nc1ccc(Cc2ccc(N)c(Cl)c2)cc1Cl` belongs 7.24% (inactive); to `C[C@]12CCC3C(CC[C@H]4[C@H](O)[C@H](O)CC[C@]34C)C1CCC2=O` (stereo not given in full), 96.5% (active). To `COC(=O)C1=C(c2ccc(OCc3ccccc3)cc2)C[C@@H]2CC[C@H]1N2C(=O)NCc1cccc(F)c1` belongs 37.4% (inactive). Take `CCN1CCN(c2nc3c(c(=O)[nH]2)CCC3)CC1`: the inhibition was 14.3% (inactive). Consider `COC(=O)C1=C(c2ccc3ccccc3c2)C[C@@H]2CC[C@H]1N2C(=O)NCCO`, for which the inhibition was 6.86% (inactive).

For the origin of these results see PubChem BioAssay AID1159606 (Sanford-Burnham Center for Chemical Genomics, 2016).
